The AC50 is the midpoint of the concentration-response curve, whichever way the signal moves.

Read-out in experiment [1]: Vascular endothelial growth factor receptor 2 (Homo sapiens) (UniProt P35968)
In words: BSK_4H_VEGFRII: BioMAP Diversity Plus: 4H Assay for Vascular endothelial growth factor receptor 2 (VEGFR2) Biomarker Activity (AID 2283031). Conditions: primary human endothelial cells (HUVEC); actives raise or lower the signal. In outline: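 Primary human umbilical vein endothelial cells (4H system), 24 h exposure; cell-surface VEGFR2 measured by ELISA. Bidirectional fitting versus DMSO; cytotoxicity checked in parallel by SRB total-protein staining.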

Read-out in experiment [2]: Human Leukocyte Antigen - DR isotype (HLADR), HLA-DRA (gene 3122)
In words: BSK_BE3C_HLADR: BioMAP Diversity Plus: BE3C Assay for Human Leukocyte Antigen - DR isotype (HLADR) Biomarker Activity (AID 2283032). Conditions: primary human bronchial epithelial cells; actives raise or lower the signal. The method, boiled down:
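ELISA read-out of HLA-DR on human lung bronchial epithelial primary cells, measured 24 h post-dosing. Both increases and decreases were scored relative to DMSO vehicle.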

Read-out in experiment [3]: Vascular cell adhesion molecule 1 (VCAM1), VCAM1 (gene 7412)
Description: BSK_4H_VCAM1: BioMAP Diversity Plus: 4H Assay for Vascular cell adhesion molecule 1 (VCAM1) Biomarker Activity (AID 2283033).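 Also: cell-surface VCAM-1 protein measured by ELISA.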 The following applies: primary human endothelial cells (HUVEC); actives raise or lower the signal. The method, boiled down:
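ELISA read-out of VCAM-1 on human umbilical vein endothelium 24 hours after chemical dosing; gain or loss of signal was fitted relative to DMSO, with sulforhodamine B staining of parallel cultures flagging overt cytotoxicity.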

Read-out in experiment [4]: Interferon-gamma inducible Protein 10 (IP10), CXCL10 (gene 3627)
Description: BSK_BE3C_IP10: BioMAP Diversity Plus: BE3C Assay for Interferon-gamma inducible Protein 10 (IP10) Biomarker Activity (AID 2283034). The following applies: primary human bronchial epithelial cells; actives raise or lower the signal. In outline: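 Chemical is dosed onto human lung bronchial epithelial primary cells, cultures are incubated 24 h, and IP-10 is then quantified by ELISA. Gain or loss of signal is fitted in both directions relative to DMSO.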

Read-out in experiment [5]: Monokine induced gamma interferon (MIG), CXCL9 (gene 4283)
Description: BSK_BE3C_MIG: BioMAP Diversity Plus: BE3C Assay for Monokine induced gamma interferon (MIG) Biomarker Activity (AID 2283035). Conditions: primary human bronchial epithelial cells; actives raise or lower the signal. In outline:
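MIG level was determined by ELISA after 24 h chemical treatment of primary human bronchial epithelial cells. Values were fitted bidirectionally with DMSO as the negative control and activity baseline.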

Read-out in experiment [6]: Transforming growth factor beta 1 (TGFb1), TGFB1 (gene 7040)
Description: BSK_BE3C_TGFb1: BioMAP Diversity Plus: BE3C Assay for Transforming growth factor beta 1 (TGFb1) Biomarker Activity (AID 2283036;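 as to outcome: TGF-b1 protein level measured by ELISA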). The following applies: primary human bronchial epithelial cells; actives raise or lower the signal. In outline: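 Primary human lung bronchial epithelial cells; compound exposure 24 h; TGF-b1 by ELISA; bidirectional fit, DMSO baseline. Parallel SRB total-protein staining for cytotoxicity.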

Read-out in experiment [7]: Plasminogen activator inhibitor-1 (PAI1), SERPINE1 (gene 5054)
In words: BSK_BE3C_PAI1: BioMAP Diversity Plus: BE3C Assay for Plasminogen activator inhibitor-1 (PAI1) Biomarker Activity (AID 2283037). Conditions: primary human bronchial epithelial cells; actives raise or lower the signal. In outline: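 Primary human lung bronchial epithelial cells; chemical dosing; 24 h; PAI-1 measured by ELISA; bidirectional fit referenced to DMSO as negative control.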

Read-out in experiment [8]: urokinase plasminogen activator (uPA), PLAU (gene 5328)
Description: BSK_BE3C_uPA: BioMAP Diversity Plus: BE3C Assay for urokinase plasminogen activator (uPA) Biomarker Activity (AID 2283038).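 As to outcome: uPA protein level quantified by ELISA in cell cultures; uPA read one day after compound addition.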 The following applies: primary human bronchial epithelial cells; actives raise or lower the signal. The method, boiled down: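 Primary human bronchial epithelial cells, uPA measured by ELISA 24 h after dosing. Bidirectional change relative to DMSO; cytotoxicity checked in parallel cultures by sulforhodamine B total-protein staining.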

Read-out in experiment [9]: Urokinase-type plasminogen activator receptor (uPAR), PLAUR (gene 5329)
Description: BSK_BE3C_uPAR: BioMAP Diversity Plus: BE3C Assay for Urokinase-type plasminogen activator receptor (uPAR) Biomarker Activity (AID 2283039).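 As to outcome: uPAR protein level measured by ELISA on the cells; cells exposed to compound for one day before measurement.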 The following applies: primary human bronchial epithelial cells; actives raise or lower the signal. In outline:
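Human bronchial epithelial primary cells; chemical exposure 24 h; uPAR by ELISA; bidirectional fit vs DMSO control.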

Read-out in experiment [10]: Interleukin-6 (IL6), IL6 (gene 3569)
In words: BSK_CASM3C_IL6: BioMAP Diversity Plus: CASM3C Assay for Interleukin-6 (IL6) Biomarker Activity for (AID 2283040). The following applies: primary human coronary artery smooth muscle cells; actives raise or lower the signal.

Read-out in experiment [11]: Tissue plasminogen activator (tPA), PLAT (gene 5327)
Description: BSK_BE3C_tPA: BioMAP Diversity Plus: BE3C Assay for Tissue plasminogen activator (tPA) Biomarker Activity (AID 2283041).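 As to outcome: tPA level quantified by ELISA one day after compound addition.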 The following applies: primary human bronchial epithelial cells; actives raise or lower the signal. The method, boiled down: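 Primary human lung bronchial epithelial cultures receive test chemical; after 24 h, tPA is quantified by ELISA, and gain or loss of signal is fitted bidirectionally relative to DMSO baseline.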

Read-out in experiment [12]: Interleukin-8 (IL8), CXCL8 (gene 3576)
Description: BSK_CASM3C_IL8: BioMAP Diversity Plus: CASM3C Assay for Interleukin-8 (IL8) Biomarker Activity (AID 2283042).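 Also: IL-8 protein level quantified by ELISA.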 Conditions: primary human coronary artery smooth muscle cells; actives raise or lower the signal.

Read-out in experiment [13]: Human Leukocyte Antigen - DR isotype (HLADR), HLA-DRA (gene 3122)
Description: BSK_CASM3C_HLADR: BioMAP Diversity Plus: CASM3C Assay for Human Leukocyte Antigen - DR isotype (HLADR) Biomarker Activity (AID 2283043).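 Also: cell-surface HLA-DR protein level quantified by ELISA.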 Conditions: primary human coronary artery smooth muscle cells; actives raise or lower the signal.

Read-out in experiment [14]: Macrophage colony-stimulating factor (MCSF), CSF1 (gene 1435)
Description: BSK_CASM3C_MCSF: BioMAP Diversity Plus: CASM3C Assay for Macrophage colony-stimulating factor (MCSF) Biomarker Activity (AID 2283044).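 Also: M-CSF protein amount quantified by ELISA after 24 h exposure.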 The following applies: primary human coronary artery smooth muscle cells; actives raise or lower the signal.

Read-out in experiment [15]: Low-density lipoprotein receptor (LDLR), LDLR (gene 3949)
In words: BSK_CASM3C_LDLR: BioMAP Diversity Plus: CASM3C Assay for Low-density lipoprotein receptor (LDLR) Biomarker Activity (AID 2283045).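 Also: LDLR protein level on the cell surface quantified by ELISA.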 The following applies: primary human coronary artery smooth muscle cells; actives raise or lower the signal.

Read-out in experiment [16]: Monocyte Chemoattractant Protein-1 (MCP1), CCL2 (gene 6347)
In words: BSK_CASM3C_MCP1: BioMAP Diversity Plus: CASM3C Assay for Monocyte Chemoattractant Protein-1 (MCP1) Biomarker Activity (AID 2283046).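 Also: MCP-1 level quantified by ELISA 24 h after dosing.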 The following applies: primary human coronary artery smooth muscle cells; actives raise or lower the signal.

The nature of experiment [17]: BSK_CASM3C_Proliferation: Cell Proliferation Assessment in the BioMAP Diversity Plus: CASM3C Assay (AID 2283047).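 Also: sulforhodamine B total protein stain as relative cell number at 560 nm; sub-confluent cells exposed 48 h before staining; fitted both ways against DMSO so gain or loss of cell number.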 The following applies: primary human coronary artery smooth muscle cells.
Read-out in experiment [18]: Monokine induced gamma interferon (MIG), CXCL9 (gene 4283)
In words: BSK_CASM3C_MIG: BioMAP Diversity Plus: CASM3C Assay for Monokine induced gamma interferon (MIG) Biomarker Activity (AID 2283048).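 Also: MIG protein level measured by ELISA.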 The following applies: primary human coronary artery smooth muscle cells; actives raise or lower the signal.

Read-out in experiment [19]: serum amyloid A (SAA), SAA1 (gene 6288)
In words: BSK_CASM3C_SAA: BioMAP Diversity Plus: CASM3C Assay for serum amyloid A (SAA) Biomarker Activity (AID 2283049).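 Also: SAA protein level quantified by ELISA.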 Conditions: primary human coronary artery smooth muscle cells; actives raise or lower the signal.

Experiment [20] can be described thus: BSK_CASM3C_SRB: Viability Assessment in the BioMAP Diversity Plus: CASM3C Assay (AID 2283050).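 Also: total protein by SRB staining as cytotoxicity measure in parallel cultures.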 Conditions: primary human coronary artery smooth muscle cells.

Structures are written as SMILES. “And” between values parts separate entries of the source, which are not always exact repeats. Equal values may be shown once. A structure can be active in one record and inactive in another. The source made the active and inactive calls. The calls were made as follows: active = hit-call score of the fitted dose curve at least 0.9, where 1 is the maximum; inactive = score below 0.9.

As for `CC(C)(C)C(O)C(Oc1ccc(Cl)cc1)n1cncn1` (configuration not stated), the result in experiment [1], in [2], in experiment [3], in [4], in experiment [5] and in experiment [6] was inactive. The outcome in experiment [7], in [8], in experiment [9], in experiment [10], in experiment [11] and in [12] was inactive. The result in experiment [13], in [14], in experiment [15], in experiment [16], in experiment [17] and in [18] was inactive. Further, the result in experiment [19] and in [20] was inactive. The AC50 in experiment [2] is 24.2 µM (active).

Turning to `N#CN`, the outcome in [1], in [2], in experiment [3], in experiment [4], in experiment [5] and in experiment [7] was inactive. Moreover, the outcome in experiment [8], in experiment [9], in [10], in [11], in experiment [12] and in experiment [13] was inactive. In addition, the outcome in experiment [14], in experiment [15], in experiment [16], in experiment [17], in experiment [18] and in experiment [19] was inactive. In addition, in [20], the result was inactive. The AC50 in experiment [6] was 638 nM (active).

`O=S(=O)(O)C(F)(F)C(F)(F)C(F)(F)C(F)(F)C(F)(F)C(F)(F)C(F)(F)C(F)(F)F`: the result in experiment [1], in experiment [3], in experiment [5], in experiment [6], in experiment [7] and in experiment [8] was inactive. Besides, the result in experiment [9], in experiment [10], in experiment [11], in experiment [12], in experiment [13] and in experiment [14] was inactive. The result in [15], in experiment [16], in experiment [17], in [18], in experiment [19] and in experiment [20] was inactive. For the same compound, the AC50 in [2] was 23.1 µM (active) [middle of 8 runs]; in experiment [4] it was 17.3 µM (active) [middle of 7 runs]; in [5] it was 43.3 µM (active) [middle of 4 runs]; in experiment [6], 28.6 µM (active) and 12.1 µM (active) and 19.2 µM (active); in experiment [8], 32 µM (active) [middle of 4 runs]; in experiment [9], 33.2 µM (active) and 32.7 µM (active) and 6.81 µM (active). Moreover, the AC50 in experiment [11] is 15.3 µM (active) and 16 µM (active) and 25.9 µM (active); in experiment [18] it was 47.3 µM (active) and 52.5 µM (active).

Consider `CCCN(CCOc1c(Cl)cc(Cl)cc1Cl)C(=O)n1ccnc1`, for which the result in experiment [1], in experiment [3], in experiment [5], in [6], in experiment [9] and in [10] was inactive. In addition, the result in [11], in experiment [12], in experiment [13], in experiment [14], in experiment [15] and in experiment [16] was inactive. In addition, the outcome in experiment [18], in [19] and in [20] was inactive. The AC50 was 29.3 µM (active) in experiment [2]; 29.9 µM (active) in [4]; 30.9 µM (active) in experiment [7]; 32 µM (active) in experiment [8]; 26.8 µM (active) in [17].

As to `COC(=O)c1ccccc1S(=O)(=O)NC(=O)Nc1nc(C)nc(OC)n1`, the result in [1], in experiment [2], in experiment [3], in experiment [4], in [5] and in experiment [6] was inactive. Further, the result in [7], in experiment [8], in [10], in experiment [11], in experiment [12] and in experiment [13] was inactive. The result in experiment [14], in [15], in experiment [16], in experiment [17], in [18] and in experiment [19] was inactive. For the same compound, the outcome in experiment [20] was inactive. Besides, in experiment [9], the AC50 was 173 nM (active).

(Values after PubChem BioAssay (EPA / NIEHS).)
